Test results from PubChem BioAssay (Tox21).
Inconclusive results are not listed. Calls of active or inactive are those of the source. Unless noted, calls follow the shape of the dose curve; as a rule, active = well fitted curve in the direction sought with a large enough effect in the repeat runs; inconclusive = weak or mixed curves; inactive = no such curve, though single readings can be large; an effect the other way counts as inactive or inconclusive.

Columns and labels:
[1] = qHTS assay to test for compound auto fluorescence at 535 nm (green) in HEK293 cells (AID 720680)
[2] = qHTS assay to test for compound auto fluorescence at 535 nm (green) in HEK293 cell free culture (AID 720682)
Outline: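 DMEM + 10% FBS, cell-free; cpd or DMSO pinned in; Ex485/Em535 read; output as fluorescein-equivalent signal.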

[3] = qHTS assay to test for compound auto fluorescence at 590 nm (red) in HEK293 cell free culture (AID 720683)
Outline: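 Red-channel autofluorescence of compounds in culture medium (DMEM, 10% FBS), no cells, measured at 540/590 nm. Rose Bengal sodium is the reference fluorophore for equivalence.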

[4] = qHTS assay to test for compound auto fluorescence at 590 nm (red) in HepG2 cell free culture (AID 720684)
Outline: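 Steps: dispense MEM/10% FBS medium, no cells; pin compound or DMSO vehicle; read red channel, Ex/Em 540/590 nm. Output given as Rose Bengal sodium equivalents.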

[5] = qHTS assay to test for compound auto fluorescence at 535 nm (green) in HepG2 cell free culture (AID 720686)
[6] = qHTS assay to test for compound auto fluorescence at 460 nm (blue) in HepG2 cells (AID 720687)
Outline: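 Blue-channel autofluorescence (Ex/Em 405/460 nm, triamterene-equivalent) was measured after 1 hr compound exposure at 37 C, 5% CO2. Cells were HepG2, plated overnight at 37 C in MEM plus 10% FBS.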

[7] = target: Glucocorticoid receptor (Homo sapiens) (UniProt P04150); test: qHTS assay to identify small molecule agonists of the glucocorticoid receptor (GR) signaling pathway (AID 720691; active = well fitted activation curve with a large enough effect in the signal ratio in the repeat runs, not every such curve was filed as active; the % refers to the signal ratio)
Outline: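 GR-bla HeLa cells carrying a GRE-driven beta-lactamase reporter, exposed to compounds for 18 h at 37 C. Reporter activation read as fluorescence after 2 h with LiveBLAzer B/G FRET substrate at room temperature.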

[8] = target: Glucocorticoid receptor (Homo sapiens) (UniProt P04150); test: qHTS assay to identify small molecule antagonists of the glucocorticoid receptor (GR) signaling pathway (AID 720692; active = well fitted inhibition curve with a large enough effect in the signal ratio in the repeat runs, not every such curve was filed as active; the % refers to the signal ratio)
Outline: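 GR-bla HeLa cells carrying a GRE-driven beta-lactamase reporter received compound after 4 h plating, then dexamethasone (5 nM final). After 18 h at 37C, the FRET substrate was loaded for 2 h at room temperature and fluorescence read.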

[9] = qHTS assay to identify small molecule antagonists of the glucocorticoid receptor (GR) signaling pathway - cell viability counter screen (AID 720693); also: nearly all actives have a fitted effect of over 55% in size
[10] = qHTS assay for identifying genotoxic compounds that show differential cytotoxicity against isogenic chicken DT40 cell lines with known DNA damage response pathways - wild type cell line (AID 743012); also: nearly all actives have a fitted effect of over 60% in size
Outline: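 Wild-type DT40 cells (300/well) exposed to compounds for 40 hours at 37 C/5% CO2. Viability read by CellTiter-Glo luminescence after 30 min at room temperature.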

[11] = qHTS assay for identifying genotoxic compounds that show differential cytotoxicity against isogenic chicken DT40 cell lines with known DNA damage response pathways - Rev3 mutant cell line (AID 743014); also: nearly all actives have a fitted effect of over 55% in size
[12] = qHTS assay for identifying genotoxic compounds that show differential cytotoxicity against isogenic chicken DT40 cell lines with known DNA damage response pathways - Rad54/Ku70 mutant cell line (AID 743015); also: nearly all actives have a fitted effect of over 60% in size
[13] = qHTS assay to identify small molecule antagonists of the androgen receptor (AR) signaling pathway - cell viability counter screen (AID 743033; also: nearly all actives have a fitted effect of over 45% in size)
[14] = qHTS assay to identify small molecule antagonists of the androgen receptor (AR) signaling pathway using the MDA cell line - cell viability counter screen (AID 743041; also: nearly all actives have a fitted effect of over 45% in size)
Outline: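 Cells were plated at 3,000 per well and left 5 h. Compounds in DMSO were then pinned in, followed by R1881. After 16 h at 37C, CellTiter-Fluor fluorescence gave viability.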

[15] = qHTS assay to test for compound auto fluorescence at 460 nm (blue) in HepG2 cell free culture (AID 720685)
Outline: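 Compound (23 nL) or DMSO pinned into cell-free MEM with 10% FBS; blue fluorescence read at 405/460 nm excitation/emission, expressed as auto-fluorescence equivalency to triamterene.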

[16] = target: Androgen receptor (Homo sapiens) (UniProt P10275); test: qHTS assay to identify small molecule antagonists of the androgen receptor (AR) signaling pathway (AID 743035; active = well fitted inhibition curve with a large enough effect in the signal ratio in the repeat runs, not every such curve was filed as active; the % refers to the signal ratio)
Outline: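 HEK293 cells stably carrying UAS-beta-lactamase reporter, 2,000/well, given compounds plus R1881 agonist and incubated 16 h at 37C. LiveBLAzer B/G FRET substrate then added for 2 h at room temperature before fluorescence reading.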

[17] = target: Androgen receptor (Homo sapiens) (UniProt P10275); test: qHTS assay to identify small molecule agonists of the androgen receptor (AR) signaling pathway (AID 743036; active = well fitted activation curve with a large enough effect in the signal ratio in the repeat runs, with a control signal flat, not every such curve was filed as active; the % refers to the signal ratio)
Outline: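 Screening used 2,000 AR-bla HEK293 cells per well, treated 16 h at 37C with test compounds in DMSO alongside positive and DMSO-only controls; beta-lactamase activity was then read by LiveBLAzer B/G FRET fluorescence after 2 h at room temperature.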

[18] = target: Androgen receptor (Homo sapiens) (UniProt P10275); test: qHTS assay to identify small molecule agonists of the androgen receptor (AR) signaling pathway using the MDA cell line (AID 743040; also: nearly all actives have a fitted effect of over 20% in size)
Outline: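 Cells plated, 5 h at 37C/0% CO2; compound or DMSO pinned; 16 h at 37C; ONE-Glo added; luminescence measured after 30 min at room temperature. Reporter line: MDA-kb2 with MMTV-luciferase responsive to AR and GR.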

[19] = target: Androgen receptor (Homo sapiens) (UniProt P10275); test: qHTS assay to identify small molecule antagonists of the androgen receptor (AR) signaling pathway using the MDA cell line (AID 743042; also: nearly all actives have a fitted effect of over 55% in size)
Outline: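 Antagonist mode: compounds plus R1881 agonist added to MDA-kb2 AR-luc cells, incubated 16 h at 37C. Luciferase reporter luminescence quantified, with multiplexed CellTiter-Fluor readout for cell viability.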

Measured: Potency

Sequence of Glucocorticoid receptor (Homo sapiens) (P04150 whole entry, looked up): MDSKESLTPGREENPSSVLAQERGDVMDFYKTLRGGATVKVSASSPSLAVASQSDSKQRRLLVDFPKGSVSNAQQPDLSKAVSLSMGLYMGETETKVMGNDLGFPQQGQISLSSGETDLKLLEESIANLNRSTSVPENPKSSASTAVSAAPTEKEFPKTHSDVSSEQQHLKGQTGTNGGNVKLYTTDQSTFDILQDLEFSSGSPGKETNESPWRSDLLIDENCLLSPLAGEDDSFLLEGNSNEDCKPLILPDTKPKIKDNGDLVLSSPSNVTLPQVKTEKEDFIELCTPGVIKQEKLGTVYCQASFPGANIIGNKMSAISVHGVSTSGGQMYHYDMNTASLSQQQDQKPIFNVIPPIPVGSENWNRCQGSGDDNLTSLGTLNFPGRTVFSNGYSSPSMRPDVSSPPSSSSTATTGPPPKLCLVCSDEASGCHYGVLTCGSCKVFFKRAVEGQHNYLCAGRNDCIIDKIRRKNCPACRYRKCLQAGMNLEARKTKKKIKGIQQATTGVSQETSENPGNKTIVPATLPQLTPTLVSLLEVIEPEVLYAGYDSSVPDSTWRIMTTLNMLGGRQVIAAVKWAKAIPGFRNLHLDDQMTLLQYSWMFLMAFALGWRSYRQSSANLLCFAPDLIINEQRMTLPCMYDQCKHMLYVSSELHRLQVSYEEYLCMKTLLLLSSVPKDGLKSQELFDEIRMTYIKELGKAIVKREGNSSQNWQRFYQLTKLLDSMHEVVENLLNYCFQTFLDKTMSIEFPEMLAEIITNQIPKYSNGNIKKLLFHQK
Sequence of Androgen receptor (Homo sapiens) (P10275 whole entry, looked up): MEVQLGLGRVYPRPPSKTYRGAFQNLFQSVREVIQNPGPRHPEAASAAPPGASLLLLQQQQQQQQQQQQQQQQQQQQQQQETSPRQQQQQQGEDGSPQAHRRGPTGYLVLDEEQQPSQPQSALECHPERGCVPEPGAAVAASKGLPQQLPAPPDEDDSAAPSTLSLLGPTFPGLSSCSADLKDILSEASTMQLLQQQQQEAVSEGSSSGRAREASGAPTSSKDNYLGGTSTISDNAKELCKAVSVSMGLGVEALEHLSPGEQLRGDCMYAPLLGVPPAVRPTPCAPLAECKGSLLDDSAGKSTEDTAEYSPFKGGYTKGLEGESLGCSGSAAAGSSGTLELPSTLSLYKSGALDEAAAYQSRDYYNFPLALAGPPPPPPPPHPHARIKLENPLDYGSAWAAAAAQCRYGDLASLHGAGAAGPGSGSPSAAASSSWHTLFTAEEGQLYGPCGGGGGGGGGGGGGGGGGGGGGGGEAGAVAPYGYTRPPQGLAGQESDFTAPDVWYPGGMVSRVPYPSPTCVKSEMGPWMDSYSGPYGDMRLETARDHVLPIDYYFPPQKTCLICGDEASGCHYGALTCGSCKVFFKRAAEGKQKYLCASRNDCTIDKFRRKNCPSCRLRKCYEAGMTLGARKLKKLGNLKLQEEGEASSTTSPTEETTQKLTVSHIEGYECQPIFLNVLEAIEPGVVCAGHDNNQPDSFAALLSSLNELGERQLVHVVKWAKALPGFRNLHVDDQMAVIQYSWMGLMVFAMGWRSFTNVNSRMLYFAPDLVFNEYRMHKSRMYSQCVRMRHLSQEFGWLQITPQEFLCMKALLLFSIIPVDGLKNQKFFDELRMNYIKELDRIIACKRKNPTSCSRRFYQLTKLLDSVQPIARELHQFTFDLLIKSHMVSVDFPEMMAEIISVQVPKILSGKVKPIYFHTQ

O=S(=O)(O)c1ccc2cc(O)c(S(=O)(=O)O)cc2c1
not listed: [15] | [16] | [17] | [18] | [19]
inactive: all other assays above

CCC(C)(CCC(C)C)C(=O)O (configuration not stated)
inactive: [1] | [3] | [4] | [15] | [5] | [6] | [9] | [10] | [12] | [13]

C=Cc1ccccn1
not listed: [9] | [14] | [16] | [17] | [18] | [19]
inactive: all other assays above

COc1cc(C(=S)N2CCOCC2)cc(OC)c1OC
not listed: [2] | [7] | [11] | [16] | [17] | [18] | [19]
inactive: all other assays above

CC(=O)c1sc(C)nc1C
not listed: [3] | [16] | [17] | [18] | [19]
inactive: all other assays above

CCN1CCc2nc(N)oc2CC1
not listed: [7] | [16] | [17] | [18] | [19]
inactive: all other assays above

CCC(C)NC(N)=O (configuration not stated)
not listed: [7] | [8] | [11]
inactive: all other assays above

CC(C)C(=O)OCCc1ccccc1
not listed: [7] | [8] | [9] | [12] | [16] | [17] | [18] | [19]
inactive: all other assays above

CCc1ccc(C=O)cc1
not listed: [2] | [3] | [9] | [16] | [17] | [18] | [19]
inactive: all other assays above

CC(=O)Nc1cccc(C)c1
not listed: [3] | [12] | [16] | [17] | [18] | [19]
inactive: all other assays above

BrCCCCCBr
not listed: [8] | [16] | [17] | [18] | [19]
inactive: all other assays above

CCCCCCCCCCCCCC
not listed: [7] | [8] | [9] | [13] | [16] | [17] | [18] | [19]
inactive: all other assays above

CN(C)c1ccc(C=O)cc1
not listed: [7] | [16] | [17] | [18] | [19]
inactive: all other assays above

OCCCCC(O)CO (configuration not stated)
not listed: [7] | [16] | [17] | [18] | [19]
inactive: all other assays above

CC(C)OC(=O)CCCCC(=O)OC(C)C
inactive: [1] | [2] | [3] | [4] | [15] | [5] | [6] | [7] | [13] | [14]
